The source made the active and inactive calls. Rule for the calls: active = hit-call score of the fitted dose curve at least 0.9, where 1 is the maximum; inactive = score below 0.9.

Among the data in PubChem BioAssay (EPA / NIEHS) are outcome and AC50 values, retold here.

Assay [1] can be described thus: ATG_DR4_LXR_CIS: Attagene CIS-FACTORIAL HepG2 Assay for human Liver X Receptor (LXR), DR4 submotif (AID 2282929). Conditions: HepG2 Attagene DR4 cis-reporter, mRNA transcription; AC50: actives raise or lower the signal unless noted; outcome: actives raise or lower the signal unless noted. Put shortly: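 Cells were transfected with multiple reporter transcription units, exposed to chemicals for 24 hours, then lysed for RNA. Reporter mRNA induction was measured by RT-PCR with capillary electrophoresis detection and fitted in both directions relative to DMSO.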

The target of assay [2] is Aryl hydrocarbon receptor (Homo sapiens) (UniProt P35869). The experiment in a line: ATG_Ahr_CIS: Attagene CIS-FACTORIAL HepG2 Assay for human Aryl Hydrocarbon Receptor (Ahr) (AID 2282930). Conditions: HepG2 AhR cis-factorial reporter transcription; actives raise or lower the signal. The essentials:
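Following 24 h of chemical dosing, transfected HepG2 liver cells with cis-driven reporter units were lysed for RNA; reporter mRNA was quantified via RT-PCR and capillary electrophoresis, and responses fitted bidirectionally from DMSO.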

Assay [3] is described as follows: ATG_AP_1_CIS: Attagene CIS-FACTORIAL HepG2 Assay for human Activator Protein 1 (AP-1) (AID 2282931). The following applies: HepG2 Attagene cis-factorial AP-1 reporter mRNA; actives raise or lower the signal. The essentials:
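Endogenous transcription-factor activity in human HepG2 liver cells is read through a cis-promoter reporter transcript, sampled 24 h after dosing. Detection uses RT-PCR with capillary electrophoresis; values come from bidirectional fitting relative to DMSO.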

Assay [4] is described as follows: ATG_AP_2_CIS: Attagene CIS-FACTORIAL HepG2 Assay for human Activator Protein 2 (AP-2) (AID 2282932). Conditions: HepG2 AP-2 cis-reporter, Attagene transcription factor profiling; AC50: actives raise or lower the signal unless noted; outcome: actives raise or lower the signal unless noted. Put shortly:
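HepG2 cells were transiently transfected with multiple cis-promoter reporter transcription units and dosed for 24 h. Reporter mRNA was measured by RT-PCR with capillary electrophoresis fluorescence; bidirectional fits relative to DMSO baseline.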

A short description of assay [5]: ATG_BRE_CIS: Attagene CIS-FACTORIAL HepG2 Assay for human Bone Morphogenetic Protein (BMP) Response Element (BRE) (AID 2282933). Conditions: HepG2 BMP response element reporter, Attagene transcription factor profiling; actives raise or lower the signal. The essentials: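 Gain- or loss-of-signal was derived by bidirectional fitting against DMSO controls. The signal came from reporter mRNA, measured by RT-PCR and capillary electrophoresis, in HepG2 cells transiently carrying multiple reporter units and dosed for 24 h.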

For assay [6], the target named is Retinoic acid receptor alpha (Homo sapiens) (UniProt P10276). Put plainly: ATG_DR5_RAR_CIS: Attagene CIS-FACTORIAL HepG2 Assay for human Retinoic Acid Receptor Alpha (RARE), DR5 submotif (AID 2282934). The following applies: HepG2 Attagene cis-factorial RARE DR5 reporter, mRNA; actives raise or lower the signal. Put shortly:
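Transfected HepG2 reporter cells are exposed to chemicals for 24 h. Then RNA is extracted and the DR5 element reporter transcript is measured by RT-PCR and capillary electrophoresis, with bidirectional curve fitting relative to DMSO.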

Assay [7] has as its target Transcription factor E2F1 (Homo sapiens) (UniProt Q01094). The experiment in a line: ATG_E2F_CIS: Attagene CIS-FACTORIAL HepG2 Assay for human E2F Transcription Factor 1 (AID 2282935). Conditions: HepG2 Attagene cis-reporter, E2F reporter RNA transcripts; actives raise or lower the signal. The essentials: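 HepG2 cells transiently transfected with multiplexed cis-element reporter units, dosed for 24 h. Reporter mRNA measured by RT-PCR, 6-FAM primer-extension labeling, HpaI digestion and capillary electrophoresis; bidirectional fit versus DMSO baseline.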

The nature of assay [8]: ATG_M_61_CIS: Attagene CIS-FACTORIAL HepG2 Assay for M61 Transcription Factor (Internal Marker) (AID 2282937). Conditions: HepG2 Attagene CIS-FACTORIAL M61 internal marker reporter; actives raise or lower the signal. The essentials: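 Cells were transfected with reporter units under cis-regulatory promoters, treated with chemicals for 24 h, then lysed for RNA. Reporter transcripts were quantified by RT-PCR and capillary electrophoresis, and activity was fitted bidirectionally against DMSO.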

Assay [9] in a line: ATG_EGR_CIS: Attagene CIS-FACTORIAL HepG2 Assay for human Early Growth Response 1 (EGR1) (AID 2282938). The following applies: HepG2 Attagene CIS-FACTORIAL EGR reporter mRNA; actives raise or lower the signal. The essentials:
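Endogenous TF activity in HepG2 liver cells was gauged through cis-promoter reporter constructs transiently transfected. After 24 h dosing, reporter mRNA was quantified by RT-PCR and capillary electrophoresis, and curves fitted in both directions versus DMSO.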

Assay [10] in a line: ATG_M_19_CIS: Attagene CIS-FACTORIAL HepG2 Assay for M19 Transcription Factor (Internal Marker) (AID 2282939). The following applies: HepG2 Attagene CIS-FACTORIAL M19 internal marker reporter; actives raise or lower the signal. The essentials: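 Following a 24 h exposure, RNA from transfected HepG2 cells was reverse-transcribed, PCR-amplified with reporter-specific primers, end-labelled with 6-FAM and HpaI-digested before capillary separation. Values represent gain or loss versus DMSO.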

The nature of assay [11]: ATG_ERE_CIS: Attagene CIS-FACTORIAL HepG2 Assay for Estrogen Response Element (ERE) (AID 2282940). Conditions: HepG2 ERE cis-reporter, Attagene RNA transcript; actives raise or lower the signal. Put shortly:
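HepG2, transient cis-reporter units, 24 h exposure. RNA isolated, oligo(dT) RT, reporter-specific PCR, FAM extension, HpaI cut, CE detection. Gain/loss-of-signal vs DMSO.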

The nature of assay [12]: ATG_Ets_CIS: Attagene CIS-FACTORIAL HepG2 Assay for human Erythroblast Transformation Specific (ETS) (AID 2282941). The following applies: HepG2 ETS cis-reporter transcription; AC50: actives raise or lower the signal unless noted; outcome: actives raise or lower the signal unless noted. Put shortly: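 After transient cis-reporter transfection, HepG2 cells receive test chemical for 24 h. Reporter mRNA levels, measured by RT-PCR and capillary electrophoresis fluorescence, are analysed bidirectionally relative to the DMSO baseline.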

Assay [13] concerns the target Hepatocyte nuclear factor 3-beta (Homo sapiens) (UniProt Q9Y261). Put plainly: ATG_FoxA2_CIS: Attagene CIS-FACTORIAL HepG2 Assay for human Forkhead box A2 (FOXA2) (AID 2282942). The following applies: HepG2 cis-reporter transcription factor activity, 24 h; actives raise or lower the signal. The essentials:
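Endogenous transcription factor activity was read in HepG2 cells carrying transiently transfected cis-promoter reporter units. After 24 h dosing, reporter mRNA was quantified by RT-PCR and capillary electrophoresis, and values fitted bidirectionally versus DMSO.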

Assay [14] can be described thus: ATG_FoxO_CIS: Attagene CIS-FACTORIAL HepG2 Assay for human Forkhead box O (FoxO) (AID 2282943). Conditions: HepG2 Attagene cis-reporter, FoxO element, mRNA; actives raise or lower the signal. The essentials: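 24 h chemical exposure, HepG2 with transient cis-MRTU transfection. RNA extraction, oligo(dT) RT, reporter-specific PCR, primer-extension labelling, HpaI digestion, CE fragment analysis; bidirectional fit, DMSO baseline.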

Assay [15] is described as follows: ATG_GATA_CIS: Attagene CIS-FACTORIAL HepG2 Assay for human GATA Binding Protein (AID 2282944). Conditions: HepG2 GATA cis-element reporter, Attagene multiplex mRNA; actives raise or lower the signal. Put shortly:
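DMSO serves as negative control and baseline for bidirectional fitting of reporter mRNA changes. HepG2 cells bearing transiently transfected cis-promoter reporters were exposed 24 h; transcripts detected via RT-PCR and capillary electrophoresis.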

A short description of assay [16]: ATG_GLI_CIS: Attagene CIS-FACTORIAL HepG2 Assay for human Zinc Finger Protein GLI1 (AID 2282945). Conditions: HepG2, Attagene cis-factorial reporter mRNA, GLI element; actives raise or lower the signal. Put shortly: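 HepG2 cells transiently transfected with cis-promoter multiplexed reporter units report endogenous transcription factor activity. After 24 h chemical exposure, reporter mRNA was quantified by RT-PCR, 6-FAM labelling, HpaI digestion and capillary electrophoresis, with bidirectional fitting against DMSO.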

The target in assay [17] is Bile acid receptor (Homo sapiens) (UniProt Q96RI1). The experiment in a line: ATG_IR1_CIS: Attagene CIS-FACTORIAL HepG2 Assay for human Nuclear Receptor Subfamily 1 Group H Member 4 (NR1H4), IR1 submotif (AID 2282946). The following applies: IR1 reporter transcription, actives raise or lower the signal. Put shortly:
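Transient MRTU transfection, HepG2; 24 h dosing; RNA → RT-PCR → 6-FAM primer extension → HpaI digest → capillary electrophoresis fluorescence. Gain/loss of signal fitted relative to DMSO.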

A short description of assay [18]: ATG_GRE_CIS: Attagene CIS-FACTORIAL HepG2 Assay for human Glucocorticoid Response Elements (GRE) (AID 2282947). The following applies: HepG2 GRE cis-reporter, Attagene multiplex mRNA; AC50: actives raise or lower the signal unless noted; outcome: actives raise or lower the signal unless noted. Put shortly:
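HepG2 cells transiently transfected with multiple cis-promoter reporter units measure endogenous TF activity; 24 h compound exposure. Reporter mRNA quantified by RT-PCR, FAM labelling, HpaI digestion and capillary electrophoresis; bidirectional fit vs DMSO baseline.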

Assay [19] in a line: ATG_ISRE_CIS: Attagene CIS-FACTORIAL HepG2 Assay for human Interferon Regulatory Factor 1 (IRF1) binding to an Interferon-Stimulated Response Element (ISRE) (AID 2282948). The following applies: HepG2 ISRE cis-reporter (Attagene), mRNA transcription readout; actives raise or lower the signal. Put shortly: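 Quantitation relies on labelled RT-PCR fragments separated by capillary electrophoresis. Human HepG2 cells bearing cis-promoter reporter constructs were treated 24 h; DMSO served as baseline for bidirectional fitting.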

A short description of assay [20]: ATG_E_Box_CIS: Attagene CIS-FACTORIAL HepG2 Assay for human Enhancer Box (E-box) (AID 2282936). The following applies: HepG2 E-box cis-reporter transcription, actives raise or lower the signal. Put shortly: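 HepG2 cells transiently transfected with multiplexed cis-element reporter units sensing endogenous transcription factor activity; 24 h compound exposure. Reporter mRNA measured by RT-PCR, 6-FAM primer extension, HpaI digestion and capillary electrophoresis; bidirectional fit versus DMSO.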

Bile acid receptor (Homo sapiens), sequence (Q96RI1 whole entry, looked up): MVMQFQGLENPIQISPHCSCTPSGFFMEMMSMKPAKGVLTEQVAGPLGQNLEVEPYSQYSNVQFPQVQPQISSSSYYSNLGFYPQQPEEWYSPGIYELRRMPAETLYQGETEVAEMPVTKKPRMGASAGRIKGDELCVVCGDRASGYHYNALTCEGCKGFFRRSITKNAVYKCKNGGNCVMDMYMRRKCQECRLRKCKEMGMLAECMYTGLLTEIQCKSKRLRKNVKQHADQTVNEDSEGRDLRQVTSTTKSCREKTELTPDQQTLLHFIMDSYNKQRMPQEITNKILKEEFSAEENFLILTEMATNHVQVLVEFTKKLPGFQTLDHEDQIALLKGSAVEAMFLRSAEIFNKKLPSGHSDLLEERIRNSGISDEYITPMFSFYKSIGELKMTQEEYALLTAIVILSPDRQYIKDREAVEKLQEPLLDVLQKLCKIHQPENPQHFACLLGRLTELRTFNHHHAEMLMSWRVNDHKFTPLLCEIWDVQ
Retinoic acid receptor alpha (Homo sapiens), sequence (P10276 whole entry, looked up): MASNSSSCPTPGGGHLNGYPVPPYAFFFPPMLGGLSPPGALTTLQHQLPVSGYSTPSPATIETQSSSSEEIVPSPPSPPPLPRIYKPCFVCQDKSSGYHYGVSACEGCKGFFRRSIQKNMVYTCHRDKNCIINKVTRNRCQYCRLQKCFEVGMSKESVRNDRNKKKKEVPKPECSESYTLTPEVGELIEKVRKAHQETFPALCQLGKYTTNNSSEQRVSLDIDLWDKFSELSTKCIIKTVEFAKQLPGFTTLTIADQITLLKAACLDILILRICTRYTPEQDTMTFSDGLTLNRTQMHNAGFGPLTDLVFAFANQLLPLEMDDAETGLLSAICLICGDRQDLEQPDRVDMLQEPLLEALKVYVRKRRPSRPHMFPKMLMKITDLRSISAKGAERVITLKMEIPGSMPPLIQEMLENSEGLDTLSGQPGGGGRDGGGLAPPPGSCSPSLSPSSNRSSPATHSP
Transcription factor E2F1 (Homo sapiens), sequence (Q01094 whole entry, looked up): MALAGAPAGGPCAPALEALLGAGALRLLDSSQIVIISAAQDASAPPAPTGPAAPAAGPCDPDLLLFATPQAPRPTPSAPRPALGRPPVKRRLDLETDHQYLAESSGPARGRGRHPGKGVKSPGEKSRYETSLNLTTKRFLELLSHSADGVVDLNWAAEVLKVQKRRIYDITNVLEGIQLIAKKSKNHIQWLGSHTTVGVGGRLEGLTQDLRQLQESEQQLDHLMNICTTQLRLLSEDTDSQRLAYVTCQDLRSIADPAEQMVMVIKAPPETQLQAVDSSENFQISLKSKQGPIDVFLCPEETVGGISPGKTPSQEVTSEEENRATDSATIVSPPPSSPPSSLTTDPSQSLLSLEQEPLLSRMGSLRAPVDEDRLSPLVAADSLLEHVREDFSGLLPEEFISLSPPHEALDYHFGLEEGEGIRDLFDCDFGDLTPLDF
Aryl hydrocarbon receptor (Homo sapiens), sequence (P35869 whole entry, looked up): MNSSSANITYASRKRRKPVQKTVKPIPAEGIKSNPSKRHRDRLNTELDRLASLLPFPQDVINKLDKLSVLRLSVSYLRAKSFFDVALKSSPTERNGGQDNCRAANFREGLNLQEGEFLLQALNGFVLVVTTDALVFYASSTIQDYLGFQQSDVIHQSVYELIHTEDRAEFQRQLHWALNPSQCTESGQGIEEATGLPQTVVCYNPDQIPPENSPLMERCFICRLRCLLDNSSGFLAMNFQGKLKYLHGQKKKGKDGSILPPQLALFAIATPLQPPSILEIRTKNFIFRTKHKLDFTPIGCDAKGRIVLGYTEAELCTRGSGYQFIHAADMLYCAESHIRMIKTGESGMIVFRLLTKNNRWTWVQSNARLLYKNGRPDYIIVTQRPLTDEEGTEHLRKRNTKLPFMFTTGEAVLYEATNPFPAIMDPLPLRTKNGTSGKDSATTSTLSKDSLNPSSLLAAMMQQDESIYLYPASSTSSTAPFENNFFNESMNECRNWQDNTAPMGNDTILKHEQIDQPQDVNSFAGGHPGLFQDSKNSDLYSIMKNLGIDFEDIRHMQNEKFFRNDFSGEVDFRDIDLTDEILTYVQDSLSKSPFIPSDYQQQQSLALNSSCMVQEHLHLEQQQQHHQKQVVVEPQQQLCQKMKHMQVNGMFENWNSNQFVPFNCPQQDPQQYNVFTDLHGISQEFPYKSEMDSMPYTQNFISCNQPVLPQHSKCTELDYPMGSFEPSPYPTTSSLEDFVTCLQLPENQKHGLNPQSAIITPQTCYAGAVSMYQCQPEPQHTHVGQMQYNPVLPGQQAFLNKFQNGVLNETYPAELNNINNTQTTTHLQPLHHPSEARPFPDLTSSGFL
Hepatocyte nuclear factor 3-beta (Homo sapiens), sequence (Q9Y261 whole entry, looked up): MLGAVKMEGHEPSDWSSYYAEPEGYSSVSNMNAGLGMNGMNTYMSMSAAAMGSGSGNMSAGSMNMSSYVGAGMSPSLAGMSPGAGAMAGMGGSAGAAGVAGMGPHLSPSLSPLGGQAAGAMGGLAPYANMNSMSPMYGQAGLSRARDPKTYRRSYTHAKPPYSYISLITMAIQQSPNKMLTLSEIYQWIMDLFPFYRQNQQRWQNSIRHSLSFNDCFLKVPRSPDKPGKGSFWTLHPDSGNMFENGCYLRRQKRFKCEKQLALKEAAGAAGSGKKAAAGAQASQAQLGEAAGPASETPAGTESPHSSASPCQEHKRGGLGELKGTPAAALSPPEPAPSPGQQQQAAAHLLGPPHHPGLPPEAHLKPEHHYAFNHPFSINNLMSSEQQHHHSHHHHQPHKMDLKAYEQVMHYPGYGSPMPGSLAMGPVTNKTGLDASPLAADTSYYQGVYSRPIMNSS

For the compound `CCN(CC)CC`, the outcome in assay [1], in [2], in assay [3], in assay [4], in [5] and in [6] was inactive. Further, the call in [7], in assay [8], in [9], in assay [10], in assay [11] and in assay [12] was inactive. In addition, the outcome in [13], in assay [14], in assay [15], in [16], in assay [17] and in [18] was inactive. Moreover, the compound was called inactive in assay [19].

Turning to `O=C(O)CN(CCCN(CC(=O)O)CC(=O)O)CC(=O)O`, the figures for the AC50 in [1] and in [9] were 6.63 µM (active) and 6.32 µM (active), respectively. For the same compound, the outcome in assay [2], in [3], in assay [4], in assay [5], in assay [7] and in [20] was inactive. Besides, the outcome in assay [8], in assay [10], in [11], in assay [12], in assay [13] and in [14] was inactive. The compound was classed as inactive in [15], in [16], in assay [18] and in assay [19].

For `CCOC(=O)c1nc(C(Cl)(Cl)Cl)n(-c2ccc(Cl)cc2Cl)n1`, the AC50 in assay [1] is 48.5 µM (active); in assay [3], 57.8 µM (active); in assay [4] it was 25.3 µM (active); in [7], 181 µM (active); in assay [9], 100 µM (active); in assay [12], 100 µM (active). For the same compound, the AC50 is 164 µM (active) in assay [16], 26.6 µM (active) in assay [17], 169 µM (active) in [18] and 53.2 µM (active) in assay [19]. The call in assay [2], in assay [5], in [6], in assay [8], in [10] and in [11] was inactive. In addition, the compound was classed as inactive in assay [13], in assay [14] and in assay [15].

For the compound `COc1cc([N+](=O)[O-])ccc1N`, the outcome in assay [1], in assay [2], in assay [3], in [4], in assay [5] and in assay [6] was inactive. Also, the call in assay [7], in assay [8], in assay [9], in assay [11], in [12] and in [13] was inactive. Moreover, the compound was called inactive in assay [14], in [15], in [16], in [17], in assay [18] and in assay [19].

As a reminder, the AC50 is the concentration giving half of the maximal activity seen.
